The values below come from PubChem BioAssay (NCATS).

The structures appear in SMILES notation. Records with an inconclusive call do not appear. Activity calls are given as the source filed them. Calls come from the whole dose curve; as a rule, active = well fitted cell-killing curve with a large enough effect; inconclusive = small, poorly fitted or top-dose-only effect, or effect the other way; inactive = no such curve, though single readings can be large or run the other way.
Potency is the fitted concentration of half-maximal effect.

The assay can be described thus: Quantitative High-Throughput drug screen in 47 multiple myeloma cell lines against the NCATS MIPE library collection: U266_ATCC cell viability assay (AID 1919864). Note: nearly all actives have a fitted effect of over 35% in size. The settings on record: U266 myeloma viability, CellTiter-Glo ATP luminescence, 48 h; series mostly up to 45.8 µM; viability (% of DMSO control): at the top concentration. From the text:
PI: Beverly A. Mock Ph.D.
Laboratory of Cancer Biology and Genetics,
Center for Cancer Research, National Cancer Institute,
National Institute of Health, Bethesda, Maryland
Drug resistance and disease progression are common in multiple myeloma (MM) patients, underscoring the need for new therapeutic combinations. […] We hypothesized that effective combinations would reduce MYC expression and enhance p16 activity. […] These preclinical data identify potentially useful drug combinations for evaluation in drug-resistant MM and reveal potential mechanisms of combined drug sensitivity.
Described herein is the primary MIPE qHTS used to cherrypick compounds. Validated compounds were then further tested for potential synergistic activiy.
[1] Peat TJ, Gaikwad SM, Dubois W, Gyabaah-Kessie N, Zhang S, Gorjifard S, Phyo Z, Andres M, Hughitt VK, Simpson RM, Miller MA, Girvin AT, Taylor A, Williams D, D'Antonio N, Zhang Y, Rajagopalan A, Flietner E, Wilson K, Zhang X, Shinn P, Klumpp-Thomas C, McKnight C, Itkin Z, Chen L, Kazandijian D, Zhang J, Michalowski AM, Simmons JK, Keats J, Thomas CJ, Mock BA. Drug combinations identified by high-throughput screening promote cell cycle transition and upregulate Smad pathways in myeloma. Cancer Lett. 2023 Aug 1;568:216284. doi: 10.1016/j.canlet.2023.216284. Epub 2023 Jun 24. PMID: 37356470; PMCID: PMC10408729.
SEQUENCE No. (e.g., 1, 2, 3, etc.); […] (e.g., Cells, Incubation, Reagent, etc.); VALUE and DESCRIPTION.
1; Cells; 5 uL; white, solid bottom 1536-well Greiner assay plate.
2; Compounds; 23 nL; Kalypsis pin tool (Wako USA) equipped with a 1536-well pin head to transfer to the assay plates.
3; Incubation; 48 hours; 37C incubation.
4; Reagent;5uL; CellTiter Glo (Promega).
5; Detector; 425V; Luminescence; Viewlux PerkinElmer.
NOTES (numbers refer to Sequence numbers above)
1. The cell-based screening methods employed in this study were like those previously published. Briefly, the corresponding myeloma cell lines were screened in 1,536-well plates with 500 cells, 5-uL per well for inhibition of cell viability (assessed by measuring ATP levels with CellTiterGlo).
2. NCATS MIPE 4.0 library of approved and investigational drugs were added using the Kalypsis pin tool. Wells treated with DMSO only for 100% viability and media only for 0% viability were used as controls.
3. The assay plates were covered and incubated for 48 hours in a 37C, 5% CO2 incubator with controlled humidity.
4. After 48 hours, CellTilter-GloTM luminescent substrate mix (Promega) reagent was added to the assay plate and plates we incubated for 5 min at room temperature.
5. Signal was measured as median relative luminescence units on a ViewLux (PerkinElmer) multiplate reader.
[1] Heske CM, Davis MI, Baumgart JT, Wilson K, Gormally MV, Chen L, Zhang X, Ceribelli M, Duveau DY, Guha R, Ferrer M, Arnaldez FI, Ji J, Tran HL, Zhang Y, Mendoza A, Helman LJ, Thomas CJ. Matrix Screen Identifies Synergistic Combination of PARP Inhibitors and Nicotinamide Phosphoribosyltransferase (NAMPT) Inhibitors in Ewing Sarcoma. Clin Cancer Res. 2017 Dec 1;23(23):7301-7311. doi: 10.1158/1078-0432.CCR-17-1121. Epub 2017 Sep 12. PMID: 28899971; PMCID: PMC6636827.
(In general: ATP-based viability assays read luminescence as a measure of living cells.)
Regarding `Cn1cnc([N+](=O)[O-])c1Sc1ncnc2nc[nH]c12`, the Potency is 10.5 µM (active).
On to `CCCn1c(=O)c2[nH]c(C34CC5CC3C[C@@H](C5)C4)nc2n(CCC)c1=O`, for which the “viability (% of DMSO control)” value was 118% (inactive).
As for `O=C(Nc1cccnc1)N1CCC(Cc2cccc(Oc3ccc(C(F)(F)F)cn3)c2)CC1`, the Potency was 18.7 µM (active).
For the molecule `O=C1CCCC2=C1C(c1[nH]ncc1Cl)N=C(Nc1nc3ccccc3o1)N2` (stereo not given), the Potency is 14.8 µM (active).
As for `CC(C=CC1=C(C)CCCC1(C)C)=CC=CC(C)=CC(=O)O`, the Potency was 2.09 µM (active).
Take `CO[C@@H]1[C@H](N(C)C(=O)c2ccccc2)C[C@H]2O[C@]1(C)n1c3ccccc3c3c4c(c5c6ccccc6n2c5c31)C(=O)NC4`: the Potency was 3.72 µM (active).
For `OC(CCN1CCCCC1)(c1ccccc1)C1CC2C=CC1C2` (stereo not given), the “viability (% of DMSO control)” value was 116% (inactive).
In the case of `CS(=O)(=O)c1cccc(CNc2nc(Nc3ccc4c(c3)CCC(=O)N4)ncc2C(F)(F)F)c1`, the Potency is 18.7 µM (active).
In the case of `COc1cc2nccc(Oc3ccc(NC(=O)NC4CC4)c(Cl)c3)c2cc1C(N)=O`, the Potency was 7.43 µM (active).
Regarding `CCOc1ccc(Cc2cc([C@@H]3O[C@H](CO)[C@@H](O)[C@H](O)[C@@H]3O)ccc2Cl)cc1`, the “viability (% of DMSO control)” value is 141% (inactive).
On the same count and under the same terms, then `Cc1[nH]c(=O)c(C#N)cc1-c1ccc2nccn2c1`, with 122% (inactive).
Turning to `COc1cc(Oc2ccnc3cc(OC)c(OC)cc23)ccc1NC(=O)NC(C)c1nccs1` (stereo not given), the “viability (% of DMSO control)” value was 131% (inactive).
Consider `Nc1nc2c(ncn2COCCO)c(=O)[nH]1`, for which the “viability (% of DMSO control)” value was 117% (inactive).
On to `Fc1ccc(Cl)cc1-c1nc(Nc2ccncc2)c2nccnc2n1`, for which the “viability (% of DMSO control)” value is 129% (inactive).
In the case of `Cc1c(CCOc2ccc(C(=O)O)cc2)c2cc(Cl)ccc2n1C(c1ccccc1)c1ccccc1`, the Potency is 11.8 µM (active).
Turning to `CN(C)c1ccc(C2Nc3ccc4ccccc4c3C3=C2C(=O)CC(C)(C)C3)cc1Br` (stereo not given), the “viability (% of DMSO control)” value is 143% (inactive).
The same measure, in the same setting: then `COCCNCCCn1c(C(=O)CF)c(-c2ccc(C)cc2)c2c(N)ncnc21`, with 112% (inactive).
With `NCCc1ccc(O)c(O)c1`, the Potency is 23.5 µM (active).
On the same count and under the same terms, then `NNCCc1ccccc1`, with 8.33 µM (active).
With `COc1ccc(-c2c(-c3ccc(O)cc3O)n[nH]c2C)cc1`, the “viability (% of DMSO control)” value was 101% [at 92.2 µM] (inactive).
For `COc1ccc(-c2ccc3c(N4CCOCC4)nc(N4C[C@@H](C)O[C@@H](C)C4)nc3n2)cc1CO`, the Potency is 0.332 µM (active).
On to `Nc1nc2ccc(OC(F)(F)F)cc2s1`, for which the “viability (% of DMSO control)” value was 119% (inactive).
For the molecule `O=C(O)[C@@H](c1ccc(OCc2ccc3ccccc3n2)cc1)C1CCCC1`, the “viability (% of DMSO control)” value is 117% (inactive).
Regarding `Oc1ccc(C2CNCCc3c2cc(O)c(O)c3Cl)cc1` (stereo not given), the “viability (% of DMSO control)” value was 133% (inactive).
Take `N#CC[C@H](C1CCCC1)n1cc(-c2ncnc3[nH]ccc23)cn1`: the Potency is 18.7 µM (active).
Still for that read-out and setting: the same measure for `S=C(NCc1ccc2c(c1)OCO2)N1CCN(c2ncnc3c2oc2ccccc23)CC1`: 12.1 µM (active).
Consider `C[C@]12CC[C@H](O)CC1=CC[C@@H]1[C@H]2CC[C@]2(C)C(c3cccnc3)=CC[C@H]12`, for which the “viability (% of DMSO control)” value is 134% [at 23.2 µM] (inactive).
In the case of `O=c1[nH]cnc2[nH]ncc12`, the “viability (% of DMSO control)” value was 113% (inactive).
With `COc1ccc(-c2ccc3c(N4CCOC[C@H]4C)nc(N4CCOC[C@H]4C)nc3n2)cc1CO`, the Potency was 0.0074 µM (active).
Take `COc1ccc([C@@H]2CC(=O)c3c(O)cc(O[C@@H]4O[C@H](CO[C@@H]5O[C@@H](C)[C@H](O)[C@@H](O)[C@@H]5O)[C@@H](O)[C@H](O)[C@@H]4O)cc3O2)cc1O`: the “viability (% of DMSO control)” value was 140% (inactive).
On to `O=c1ncn2nc(Sc3ccc(F)cc3F)ccc2c1-c1c(Cl)cccc1Cl`, for which the Potency was 20.9 µM (active).
On to `CCc1ccc(CCOc2ccc(CC3SC(=O)NC3=O)cc2)nc1` (stereo not given), for which the “viability (% of DMSO control)” value is 134% (inactive).
With `CCc1cncnc1N1CCN(Cc2nc3ccc(C(F)(F)F)cc3[nH]2)CC1`, the Potency is 6.62 µM (active).
As to `O=C(Nc1nc2ccccc2n1CCN1CCOCC1)c1cccc([N+](=O)[O-])c1`, the Potency was 14.8 µM (active).
With `COc1cccc2cc(-c3nc(C4CCC(C(=O)O)CC4)n4ncnc(N)c34)[nH]c12` (stereo not given), the Potency is 0.296 µM (active).
In the case of `Cc1ccccc1C(C(=O)NC1CCCC1)N(C(=O)Cn1cnc2ccccc21)c1cccc(F)c1` (stereo not given), the Potency was 23.5 µM (active).
Consider `Cc1cc2c(F)c(Oc3ncnn4cc(OC[C@@H](C)O)c(C)c34)ccc2[nH]1`, for which the Potency was 23.5 µM (active).
On the same count and under the same terms, then `COc1ccc(-c2oc3cc(OC)ccc3c2C(=O)c2ccc(C#N)cc2)cc1`, with 16.6 µM (active); and `CCCS(=O)(=O)Nc1ccc(F)c(C(=O)c2c[nH]c3ncc(Cl)cc23)c1F`, with 11.8 µM (active).
Regarding `CC(C)NCC(O)COc1ccc(COCCOC(C)C)cc1` (stereo not given), the “viability (% of DMSO control)” value is 134% (inactive).
